# Assay results taken from PMC7819943, “Rice protein-binding microarrays: a tool to detect cis-acting elements near promoter regions in rice”.
# Over roughly 68,000 sequences, “fluorescence intensity (a.u.)” has its median near 9,100; the highest 2% begin near 16,000. This is one part of a sample in which the highest values are shown more often than they occur.
# Target: OsWRKY34 (Oryza sativa, UniProt Q0JBA9 1-250)
# Assay: protein-binding microarray (RPBM); PBS, 2% BSA, 51.3 ng/ul salmon testes DNA, 50 uM zinc acetate, 200 nM TF, 25 C, 1 h; high values mean tight binding
# Conditions: protein: recombinant; tags: N-terminal polyhistidine and DsRed monomer fusion (pET32a); label: CyDye5-dUTP incorporated in the synthesized complementary strand; 3' TTTTT single-stranded linker to array surface; dsDNA, one strand shown
# In short: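 Transcription factors, each fused N-terminally to a polyhistidine tag and DsRed, were expressed in E. coli BL21-CodonPlus and purified on Ni–NTA. A custom Agilent array was made double-stranded by primer extension with Cy5-dUTP and blocked with 2% BSA. It was incubated with 200 nM protein in PBS, 2% BSA, salmon testes DNA and 50 µM zinc acetate at 25 °C for 1 h, then washed. The binding signal is per-feature fluorescence intensity (arbitrary units) read on an Axon 4000B scanner.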
# OsWRKY34, sequence (Q0JBA9 entry or part of it): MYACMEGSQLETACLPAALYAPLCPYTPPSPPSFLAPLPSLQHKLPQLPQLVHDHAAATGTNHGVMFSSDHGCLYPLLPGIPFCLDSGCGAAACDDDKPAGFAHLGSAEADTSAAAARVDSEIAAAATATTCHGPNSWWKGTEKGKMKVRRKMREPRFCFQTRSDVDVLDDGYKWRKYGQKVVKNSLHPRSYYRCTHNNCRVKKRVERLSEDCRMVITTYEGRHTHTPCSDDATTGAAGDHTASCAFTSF
row,Sequence,binding signal
1,CCTATATCATCCTTTGATAAGATCGACTGTTTGCTATTTACGGAGTCACCTAGTGCAG,9940 fluorescence intensity (a.u.)
2,TGTTTGACGCCGTTGACTTTTTAGCACATGTTTGACCGTTCGGAGTCACCTAGTGCAG,43600 fluorescence intensity (a.u.)
3,GCATTTCCAGGCCCACGGAAGCCACGCTTCTTCTCCAGCGCGGAGTCACCTAGTGCAG,8060 fluorescence intensity (a.u.)
4,ATCCGCAGACCAAGTCAACACTGCTACGTGAACACCACATCGGAGTCACCTAGTGCAG,9850 fluorescence intensity (a.u.)
5,AGAGATCGGGGTTTGGTTTTTTGGAGGGGAGAGCGGAGTGCGGAGTCACCTAGTGCAG,10200 fluorescence intensity (a.u.)
6,TTATGCGTGACTTGTCTTTTTAATTTTTTAATAATTTTTTCGGAGTCACCTAGTGCAG,9370 fluorescence intensity (a.u.)
7,GAGTACTCGTCCGGGGTTTTTAACTTTTTGCCACTTTTAACGGAGTCACCTAGTGCAG,9100 fluorescence intensity (a.u.)
8,CTTGGTTTCTTGTTGTGCAACTCTCGTCGTCTCGTTCATCCGGAGTCACCTAGTGCAG,11500 fluorescence intensity (a.u.)
9,GCTCCCTGCTGCCATATCCTATCATCTCCTCTCTTCCTCTCGGAGTCACCTAGTGCAG,8540 fluorescence intensity (a.u.)
10,AGAATTACTGCTGCTTTATTTACTTTTCTTCCATTGGTTTCGGAGTCACCTAGTGCAG,13000 fluorescence intensity (a.u.)
11,AGGAGAGAAAGGAAGGTGGTGTGGGTGGTTGGTGGTGGTGCGGAGTCACCTAGTGCAG,10300 fluorescence intensity (a.u.)
12,TGAGTTGTTTTGTTGATAGGTATAGATATGAATCGAATTACGGAGTCACCTAGTGCAG,8950 fluorescence intensity (a.u.)
13,GGGAGAGGTGGAGACCAGGAGGTGGGGTGGCGGAGGTCATCGGAGTCACCTAGTGCAG,14300 fluorescence intensity (a.u.)
14,CAAGCTGTTACTTTCTTGGTGGGCTTCTGTGTGCTTTATTCGGAGTCACCTAGTGCAG,9940 fluorescence intensity (a.u.)
15,CTAGGACATCATTTTGTTTGTCGTGTGTGCGCAACTGTTTCGGAGTCACCTAGTGCAG,8160 fluorescence intensity (a.u.)
16,TACCACCACTGTTCGTTTCGTTTGTTGGGTTTCGGTCATCCGGAGTCACCTAGTGCAG,8360 fluorescence intensity (a.u.)
17,TCCGCTGCCTTCGATTCTTGGTAAGCCCCTAATTCTCCTTCGGAGTCACCTAGTGCAG,8420 fluorescence intensity (a.u.)
18,CTTCCTTTTCTCTTCTTCTTCTTCTTCTTTTGCGTGGGGACGGAGTCACCTAGTGCAG,9650 fluorescence intensity (a.u.)
19,CCCGTGTCTTCCCAACCACGTTGACCACGACTTTTTCGTTCGGAGTCACCTAGTGCAG,9480 fluorescence intensity (a.u.)
20,ATTCCTCCGCCACAACACCACGCTGACCACAGTCCACCGTCGGAGTCACCTAGTGCAG,8360 fluorescence intensity (a.u.)
21,TTCCTCTTCTCTTCTCGTCTCTTGTAGTAGTATATATTTACGGAGTCACCTAGTGCAG,8430 fluorescence intensity (a.u.)

row,Sequence,binding signal
1,ACATGCAACAGTGTGTCGTGCTTGTATTTCTGTTATCTGACGGAGTCACCTAGTGCAG,8660 fluorescence intensity (a.u.)
2,TCTGCTTTTATTCATCGGTTTCATTAATTGTTTCTGTTACCGGAGTCACCTAGTGCAG,17200 fluorescence intensity (a.u.)
3,TTCGGTTTTTCTCTTCATCATTTCTCTTTATTTCTTTCTCCGGAGTCACCTAGTGCAG,9290 fluorescence intensity (a.u.)
4,TGTTCTTGCTACGCTGGGAGGGGAGGGGTGGCGCCGCGGCCGGAGTCACCTAGTGCAG,21700 fluorescence intensity (a.u.)
5,GGGGATTTGGGGAGACTTTTGGAGGGGAGGAGAGAGGGCGCGGAGTCACCTAGTGCAG,19700 fluorescence intensity (a.u.)
6,ATATCCCTTCTCTTCCCTCATCTCTCCACCTCTTCCATCTCGGAGTCACCTAGTGCAG,8890 fluorescence intensity (a.u.)
7,AATGTATGACGCCGTTGACTTTTTGACCAACGTTTGACTACGGAGTCACCTAGTGCAG,36100 fluorescence intensity (a.u.)
8,TGTGGTGCGTCTCCTCGTGCAGTTTTTGCCCTTGATTTGACGGAGTCACCTAGTGCAG,11800 fluorescence intensity (a.u.)
9,TCGCGTCGCGTTTCGACCTCGCGCTCTGGGTCTGGGTGTCCGGAGTCACCTAGTGCAG,8330 fluorescence intensity (a.u.)
10,CTCTCTCTCTCTCTCTCTCTCTCTCTCGATGCCGACGCTTCGGAGTCACCTAGTGCAG,11000 fluorescence intensity (a.u.)
11,TTGGTTTGGTTGCTCCTCGCGCTGTTATTGGTTGCTCCTCCGGAGTCACCTAGTGCAG,19900 fluorescence intensity (a.u.)
12,AGCGAGCGACGGGCGGGGCGGAGCGGGGCGGGGCTGCATTCGGAGTCACCTAGTGCAG,16700 fluorescence intensity (a.u.)
13,TTTCGGTTTTGCTACTTCACATGCGCATATTTTTGGAGGGCGGAGTCACCTAGTGCAG,9330 fluorescence intensity (a.u.)
14,TCGCGCGTGTCACTGGGTTTGGGTTGGGTCTCTCTCTCTCCGGAGTCACCTAGTGCAG,18400 fluorescence intensity (a.u.)
15,CTGCTGCATCTGCACTGCATGGCCATGCCCACACACTTGGCGGAGTCACCTAGTGCAG,8050 fluorescence intensity (a.u.)
16,CTCGCCTGACCCTGTCAAACGCCGGGCCGCGGACCCCGCCCGGAGTCACCTAGTGCAG,8970 fluorescence intensity (a.u.)
17,TACTACACTATTAATATATGGTCCAACCTGTCATACACACCGGAGTCACCTAGTGCAG,10700 fluorescence intensity (a.u.)
18,ACAAACCCGACCTTGAACTCGAAACAGGCGCACATCCCACCGGAGTCACCTAGTGCAG,8560 fluorescence intensity (a.u.)
19,TGACATGGTTGTTAGGGTTTGCGAGCAAATTTTCGTGGGGCGGAGTCACCTAGTGCAG,10100 fluorescence intensity (a.u.)
20,TATTACTCCCTTCGTATTTTAATGTATGACGCCGTTGACTCGGAGTCACCTAGTGCAG,8820 fluorescence intensity (a.u.)
21,GGGGTGTTTGGTTGAGGGGTGGGTGGGATGGATTGGTCCTCGGAGTCACCTAGTGCAG,32300 fluorescence intensity (a.u.)

row,Sequence,binding signal
1,TCGAACTATGTTTCTGGAGTTGTTTGTGTTAAAGTCCCAACGGAGTCACCTAGTGCAG,8860 fluorescence intensity (a.u.)
2,TGGCTTGGTCCGCTAGTTCCTAACATCATGACAGTATTTTCGGAGTCACCTAGTGCAG,8280 fluorescence intensity (a.u.)
3,TTCTCTCCCTCCCGGCCGCCGCCCCGCCCCGCCCATCTTGCGGAGTCACCTAGTGCAG,9110 fluorescence intensity (a.u.)
4,TCCCCTGTTCTCGTACACAAATTCGCAGCGATCTAATAGTCGGAGTCACCTAGTGCAG,8480 fluorescence intensity (a.u.)
5,GTGTGTTGTTGTTCTTGTTTTGGTTCTTTTCTAGTAGTATCGGAGTCACCTAGTGCAG,8750 fluorescence intensity (a.u.)
6,CTTCGCTTTCGTCACGTTCTTGATTTGGGCGGGCGCGGAGCGGAGTCACCTAGTGCAG,8980 fluorescence intensity (a.u.)
7,TTTGACACCGTTGACTTTTTAGTACGTATTTGATCATTCGCGGAGTCACCTAGTGCAG,33800 fluorescence intensity (a.u.)
8,TTTTGCTACAGTGCTCGGATATATCTGGGACGTCCATTTTCGGAGTCACCTAGTGCAG,10200 fluorescence intensity (a.u.)
9,AACCCTCGCTTTCTTTGATAATCATTCCTAACTGCCTGGTCGGAGTCACCTAGTGCAG,8170 fluorescence intensity (a.u.)
10,TGTTTTGTGGGGAGGGGTGTACATATACAACTTAGTACTCCGGAGTCACCTAGTGCAG,20300 fluorescence intensity (a.u.)
11,CCAATGATATGTGCCGAAGTTGTATTTATCGAGAGATATTCGGAGTCACCTAGTGCAG,9850 fluorescence intensity (a.u.)
12,GTGTTGTGTTCATCTCCTTCGTTTACTTCTCTTCTCCTCTCGGAGTCACCTAGTGCAG,11500 fluorescence intensity (a.u.)
13,TCACACGTTTCATTGACGTTTCCTAGCATCCGACCTCTCTCGGAGTCACCTAGTGCAG,9620 fluorescence intensity (a.u.)
14,GCTGCCCGCTCTAATCTGTTTTGTCTCCATCTGCTATGATCGGAGTCACCTAGTGCAG,8950 fluorescence intensity (a.u.)
15,GGCTGGGTGTTACAACTTTGTCCAAAACATCAATAATTATCGGAGTCACCTAGTGCAG,8610 fluorescence intensity (a.u.)
16,TTTGCAGGTTTCGTTTGCATTTGCGGGGCGGGCATATATGCGGAGTCACCTAGTGCAG,21600 fluorescence intensity (a.u.)
17,CGTTGACTTTTTCTCACATGTTTGACCATTCGTCTTATTCCGGAGTCACCTAGTGCAG,31500 fluorescence intensity (a.u.)
18,TGGTGTAGGGTTATGATTGGATGAGTAGTGGAGGTAGGTACGGAGTCACCTAGTGCAG,9780 fluorescence intensity (a.u.)
19,CCTGTTACCTGTTTGGCTGACTTGGTCAAACACAACTCACCGGAGTCACCTAGTGCAG,9460 fluorescence intensity (a.u.)
20,TTCATATTCTTTTTTTTTTCGAGGTCATACTTTTTAATTCCGGAGTCACCTAGTGCAG,12200 fluorescence intensity (a.u.)
